Experimental findings from PubChem BioAssay (NCATS) are described below.

SMILES strings stand for the structures. Records with an inconclusive call do not appear. Where a call stands in place of a potency, no number is given. Active and inactive are the calls of the source. Calls follow the shape of the dose curve; as a rule, active = well fitted inhibition curve with a large enough effect; inconclusive = small, poorly fitted or top-dose-only effect; inactive = flat fitted curve, though single readings scatter.
Potency is read from the fitted curve at half-maximal effect.

In the experiment the target is DNA repair nuclease/redox regulator APEX1 (Homo sapiens) (UniProt P27695). Put plainly: qHTS Validation Assay for Inhibitors of the Human Apurinic/apyrimidinic Endonuclease 1 (APE1) (AID 1705). The note with it: purified APE1 endonuclease activity, fluorescence, titration; series mostly up to 57.1 µM. An excerpt: Assay Provider: David M. Wilson, III, National Institute on Aging, NIH
DNA repair nuclease/redox regulator APEX1 (Homo sapiens), sequence (P27695 whole entry, looked up): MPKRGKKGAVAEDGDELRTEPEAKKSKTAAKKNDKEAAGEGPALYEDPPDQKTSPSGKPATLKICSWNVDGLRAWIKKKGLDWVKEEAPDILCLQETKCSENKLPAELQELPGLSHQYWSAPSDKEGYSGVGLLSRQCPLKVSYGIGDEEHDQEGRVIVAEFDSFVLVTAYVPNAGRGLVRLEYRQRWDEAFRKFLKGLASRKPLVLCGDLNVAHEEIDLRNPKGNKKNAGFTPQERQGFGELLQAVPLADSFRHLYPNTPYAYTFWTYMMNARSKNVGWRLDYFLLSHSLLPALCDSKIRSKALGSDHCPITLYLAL
Screening Center PI: Austin, C.P.
Screening Center: NIH Chemical Genomics Center [NCGC]
The apurinic/apyrimidinic endonuclease APE1 is the primary mammalian enzyme responsible for the removal of abasic (or AP) sites in DNA and functions centrally in the base excision DNA repair (BER) pathway. […] Thus, targeting APE1 could improve the efficacy of current treatment paradigms by promoting selective sensitization or protection of diseased and normal cells, respectively.
Inhibition of APE1 activity was screened by utilizing double-stranded short substrate containing tetrahydrofuran (THF) abasic site labeled with rhodamine-type fluorophore (TAMRA) at the 5'-end and with non-fluorescent Black Hole Quencher-2 (BHQ-2) at the opposing 3'-end. An increase in the fluorescence intensity due to incision of the abasic site by APE1 was used to measure the enzyme activity.
1. Substrate: 50 nM final concentration of TAMRA/BHQ-2 substrate dispensed throughout the plate.
2. Enzyme: […] nM APE1 final concentration in columns 1, 2, 5-48. Column 1 is neutral (100% activity)
3. Control: Pintool transfer of control inhibitor NSC-13755 to column 2 of all assay plates. Two-fold, 16 pt dilution in duplicate to produce final concentrations in the […] uM - […] nM range.
3. Buffer columns in columns 3 and 4 were used as negative control (no enzyme).
Three uL of enzyme were dispensed to 1536-well Greiner black solid bottom plates. Compounds (23 nL) were transferred via Kalypsys pintool. The plates were incubated for 15 min at room temperature, and then 1 uL of substrate solution was added to start the reaction. The plates were immediately transferred into ViewLux High-throughput CCD imager (Perkin-Elmer) in order to measure the reaction progress in kinetic mode (three reads every 60 seconds) using 525 nm excitation and 598 nm emission fluorescence protocol. The fluorescence intensity difference between the third and the first time points was used to compute reaction progress.
For orientation: Quantitative high-throughput screening tests each substance at several concentrations.
`O=C(Nc1cc(C(=O)Nc2ccc(S(=O)(=O)O)cc2S(=O)(=O)O)cc(C(=O)Nc2ccc(S(=O)(=O)O)cc2S(=O)(=O)O)c1)Nc1cc(C(=O)Nc2ccc(S(=O)(=O)O)cc2S(=O)(=O)O)cc(C(=O)Nc2ccc(S(=O)(=O)O)cc2S(=O)(=O)O)c1`: the Potency was 2510 nM (active).

As for `COc1[nH]c2ccc(F)cc2c1C(=O)OCC1CCN(CCNS(C)(=O)=O)CC1`, the Potency entry was “inactive”.

With `CCCCCCCCCCCCC/C=C/[C@@H](O)[C@@H](N)CO`, the Potency result was “inactive”.

With `NCCCCCCNS(=O)(=O)c1cccc2c(Cl)cccc12`, the Potency result is “inactive”.

Take `COc1cc2c(cc1C(F)(F)F)N(C(=O)Nc1cc(F)cc(-c3cccnc3)c1)CC2`: the Potency entry is “inactive”.

Turning to `FC(F)(F)c1cc(CO[C@H]2CCCN[C@H]2c2ccccc2)cc(C(F)(F)F)c1`, the Potency result is “inactive”.

Regarding `O=S(=O)(NCCNC/C=C/c1ccc(Br)cc1)c1cccc2cnccc12`, the Potency entry is “inactive”.

As for `CCCn1c(=O)c2[nH]c(-c3ccc(OCC(=O)Nc4ccc(C#N)cc4)cc3)nc2n(CCC)c1=O`, the Potency result is “inactive”.

Regarding `NCCNS(=O)(=O)c1cccc2cnccc12`, the Potency result is “inactive”.

`C1CCC(N=C(NC23CC4CC(CC(C4)C2)C3)N2CCOCC2)CC1`: the Potency entry was “inactive”.

In the case of `O=Nc1c(-c2c(O)[nH]c3ccccc23)[nH]c2ccccc12`, the Potency entry was “inactive”.

`C[N+](C)(C)CCC(=O)c1cccc2ccccc12`: the Potency result is “inactive”.

Take `Cc1ccc(OCC(O)C(C)NC(C)C)c2c1CCC2` (stereo not given): the Potency entry was “inactive”.

In the case of `Cc1cccc(/C=C/c2ccccc2)n1`, the Potency result was “inactive”.

On to `O=C(O)c1cc(=O)c2ccc(Cl)cc2[nH]1`, for which the Potency entry is “inactive”.

Turning to `COc1ccc2c(c1)c(CC(=O)N1CCOCC1)c(C)n2C(=O)c1ccc(Cl)cc1`, the Potency result was “inactive”.

As to `NC(CCC(=O)NCS(=O)(=O)O)C(=O)O` (stereo not given), the Potency result was “inactive”.

In the case of `Nc1c(S(=O)(=O)O)cc(Nc2ccc(Nc3nc(Cl)nc(Nc4ccc(S(=O)(=O)O)cc4)n3)c(S(=O)(=O)O)c2)c2c1C(=O)c1ccccc1C2=O`, the Potency was 251 nM (active).

For `Oc1cc2c(c(Cl)c1O)CCNCC2c1ccccc1` (stereo not given), the Potency entry is “inactive”.

`Cn1cnc2c(NC3CCCC3)ncnc21`: the Potency entry is “inactive”.

For `CC(N)=NCc1cccc(CN)c1`, the Potency result was “inactive”.

On to `N#C/C(=C\c1ccc(O)c(O)c1)C(=O)Nc1ccccc1`, for which the Potency result is “inactive”.

Regarding `C/C=C1\C(=O)CC2C3CCC4=CC(=O)CC[C@]4(C)C3CC[C@]12C` (stereo not given in full), the Potency result was “inactive”.

As to `S=C(Nc1ccccc1)Nc1nccs1`, the Potency result is “inactive”.

For the compound `COc1ccccc1NC(=O)Nc1nc(-c2cccnc2)nc2ccccc12`, the Potency entry was “inactive”.

`COC(=O)c1c(-c2cc(OC)c(OC)c(OC)c2)c2ccnc(OCc3ncccn3)c2c(=O)n1Cc1ccnc(C)c1`: the Potency entry was “inactive”.

For the compound `CC(C)=CCC/C(C)=C/CC/C(C)=C/CSc1ccccc1C(=O)O`, the Potency entry was “inactive”.

As to `Cc1cccc(C)c1NC(=O)C[N+](C)(C)C`, the Potency entry is “inactive”.

As for `CN(C)CCCCSC(=N)N`, the Potency entry was “inactive”.

Regarding `O=C(OCCN1CCCCC1)c1c[nH]c2ccccc12`, the Potency result is “inactive”.
